In the library only some 19% were active in any assay of this set; here they are far more common.
KB-V1 cytotox: qHTS assay for MDR1-selective chemotherapeutics: Primary screen using the drug-selected MDR subline cells KB-V1. KB-V1 MDR cells viability, CellTiter-Glo, 72 h. 400,000 compounds, 3.4% hits. Potency, µM (series often up to 46.1 µM), actives largely listed as cytotoxic; note: nearly all actives have a fitted effect of over 60% in size
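KB-V1 MDR subline cells in DMEM (phenol-red free, 10% FBS) exposed to compounds in qHTS concentration series for 72 h at 37 degrees C. Viability read by CellTiter-Glo luminescence; concentration-effect curves fitted after normalization and correction.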
DT40 TDP1 no CPT: qHTS for Inhibitors of human tyrosyl-DNA phosphodiesterase 1 (TDP1): qHTS in cells in absence of CPT | DT40 Tdp1-/- hTDP1 cells, no CPT, ATP luminescence, 48 h | Potency, µM (doses to about 46.2 µM), inactives show at the top dose activity change, negative = growth inhibition, hits mostly inhibitors | 420,000 compounds, 15% hits | AID 686978, 2013; note: nearly all actives have a fitted effect of over 55% in size
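Seeded 400 DT40-hTDP1 cells/well (vehicle DMSO, no 20 nM CPT); pinned compounds; ≥48 hr at 37 °C; CellTiter-Glo luminescence as viability measure.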
KB-3-1 cytotox: qHTS assay for MDR1-selective chemotherapeutics: Primary screen using the parental adenocarcinoma cell KB-3-1; KB-3-1 viability, CellTiter-Glo ATP luminescence, 72 h; 400,000 compounds, 1.4% hits; AID 1347075, 2019; Potency, µM (series often up to 46.1 µM), usual class: cytotoxic; note: nearly all actives have a fitted effect of over 60% in size
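Viability of parental KB-3-1 cells, measured by CellTiter-Glo luminescence, followed a 72 h incubation at 37 °C with pinned compounds in phenol-red-free DMEM containing 10% FBS.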
HT1080-NT tox: qHTS for induction of synthetic lethality in tumor cells producing 2HG: qHTS for the HT-1080-NT fibrosarcoma cell line; HT-1080-NT fibrosarcoma viability, CellTiter-Glo ATP luminescence, 48 h; 360,000 compounds, 1.6% hits; Potency, µM (titrated, usually from 46.1 µM), for inactives: at the highest dose activity, negative = less viability, actives largely listed as cytotoxic;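 note: NT is the 2HG producing partner of a matched IDH1 knockdown line; 0% = DMSO-treated cells and -100% = media-only wells without cells; nearly all actives have a fitted effect of over 55% in size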
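Toxicity toward the 2HG-producing NT line was scored as %Activity, normalised to DMSO and no-cell wells, from CellTiter-Glo luminescence after 48 hours' treatment.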
DT40 TDP1 CPT: qHTS for Inhibitors of human tyrosyl-DNA phosphodiesterase 1 (TDP1): qHTS in cells in presence of CPT | chicken DT40 Tdp1-/-;hTDP1 cells + 20 nM CPT, ATP luminescence, 48 h | 420,000 compounds, 12% hits | Potency, µM (titrated, usually from 46.2 µM), for the others: at the top dose activity change, negative = growth inhibition, usual class: inhibitors; note: nearly all actives have a fitted effect of over 55% in size
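Chicken DT40 Tdp1-/- cells stably complemented with human TDP1 were seeded at 400 cells/well in medium containing 20 nM camptothecin, exposed to pin-transferred compounds, and grown at 37 °C for at least 48 hr. Viability was read as ATP luminescence.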
HT1080 IDH1KD tx: qHTS for induction of synthetic lethality in tumor cells producing 2HG: qHTS for the HT-1080-IDH1KD cell line. Potency, µM (top dose mostly 46.1 µM), for inactives: at the highest dose activity, negative = toxicity, hits mostly cytotoxic. 360,000 compounds, 2% hits. HT-1080 IDH1 knockdown viability, ATP luminescence, 48 h;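 note: 0% = DMSO wells and -100% = cell-free medium wells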
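Cytotoxicity counter-line: IDH1KD HT-1080, 48 h, CellTiter-Glo. Curves classed by r2, magnitude and activity.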
An asterisk follows results filed as active; i = inactive; ? = inconclusive; . = not tested or not shown; [ ] = remark or other dose. Calls come from the whole dose curve; as a rule, active = well fitted curve in the direction sought with a large enough effect; inconclusive = small, poorly fitted or top-dose-only effect, or another doubt; inactive = no such curve, though single readings can be large; an effect the other way counts as inactive or inconclusive. Unless noted, % is set by controls: 0 for no effect and ±100 for the full control effect; potency is the fitted concentration of half-maximal effect.

SMILES	KB-V1 cytotox	DT40 TDP1 no CPT	KB-3-1 cytotox	HT1080-NT tox	DT40 TDP1 CPT	HT1080 IDH1KD tx
CC(C)(C)OC(=O)N1CCC(C(=O)Nc2ccc(C(=O)NCCc3ccccc3)cc2)CC1	i	10µM*	i	-25%	?	-9%
CC(=O)Nc1cccc(Oc2ncnc3scc(-c4ccc(C(C)C)cc4)c23)c1	21µM*	1.2µM*	?	?	1.3µM*	?
Cc1cc(C)c2nc(NNC(=O)c3cc(-c4cccs4)nc4ccccc34)sc2c1	i	5.2µM*	i	?	4.6µM*	?
O=C(CSc1n[nH]c(-c2ccccn2)n1)Nc1ccccc1F	?	2.9µM*	?	0%	4.1µM*	-14%
CCCOc1cccc(OCC(=O)Nc2nc3ccccc3[nH]2)c1	i	?	i	10%	?	4%
COc1ccccc1Nc1nc(NCc2ccco2)c2ccccc2n1	?	21µM*	i	21µM*	?	23µM*
CCc1ccc(-n2nc3ccc(NC(=O)c4cc(Cl)c(OC)c(Cl)c4)cc3n2)cc1	i	?	i	.	?	.
CCC(=O)c1ccc(OCC(O)CNCc2ccc(F)cc2)cc1 (configuration not stated)	?	-35%	i	-5%	-10%	-7%
O=C(CS(=O)(=O)c1ccccc1)Nc1nc(-c2ccc(F)cc2)cs1	i	?	i	11%	?	0%
CCCCC1=NN(C(=O)c2cccnc2)C(O)(C(F)(F)F)C1 (configuration not stated)	i	1µM*	i	-8%	1.5µM*	-2%
CC1CCCC(C)N1C(=O)CN1C(=O)NC2(CCOc3ccccc32)C1=O (configuration not stated)	i	-24%	i	-11%	14%	-14%
COc1ccc(OC(=O)CSc2nnc(-c3ccc(F)cc3)o2)cc1	i	-27%	i	.	-2%	.
C[N+]1(CC(=O)c2ccc3c(c2)CCCC3)CCOCC1	i	-20%	?	.	6%	.
O=S(=O)(Cc1cc(NCc2ccccc2)nc(-c2ccccn2)n1)c1ccccc1	i	4.6µM*	i	2%	4.6µM*	3%
Cc1ccc(C)c(Nc2nn3c(=O)c4ccc(C(=O)NCCC5=CCCCC5)cc4nc3s2)c1	i	7.3µM*	i	.	6.5µM*	.
CCOC(=O)C1CCN(C(=O)c2cc(S(=O)(=O)N3CCOCC3)ccc2C)CC1	i	6%	i	7%[9.24 µM]	-16%	7%
CN1CCN(C(=O)c2ccc3c(c2)N(Cc2ccc(F)cc2)C(=O)c2ccccc2S3(=O)=O)CC1	i	-28%	i	.	-15%	.
Nc1cc(S(=O)(=O)Nc2ccccc2Cl)ccc1N1CCCCC1	?	9.2µM*	i	-7%	15µM*	-6%
Cc1cc(N2CCN(C(C(=O)NC3CCCC3)c3ccc(-c4ccccc4)cc3)CC2)c2ccccc2n1 (configuration not stated)	21µM*	8.2µM*	?	-27%	7.3µM*	-17%
CC(C)c1nc2ccc(C(=O)NCCCN3CCN(c4cccc(Cl)c4)CC3)cc2o1	.	21µM*	.	.	18µM*	.
COc1cc(OC)c(N(C)S(=O)(=O)c2cccc(C(=O)OCC(=O)NCc3ccco3)c2)cc1Cl	i	?	i	-22%	?	?
COc1ccc(NS(=O)(=O)c2cc(NC(=O)c3cnc(C)cn3)ccc2N2CCCCC2)cc1	i	?	i	-9%	?	-13%
OC(c1ccccc1)(c1ccccc1)C1CCN(CCCOc2cccc(OC(F)(F)F)c2)CC1	i	16µM*	?	18µM*	16µM*	16µM*
COC(=O)[C@@]12CCCCN1[C@H](c1ccc(-c3ccccc3)cc1)[C@@H]1C(=O)N(C)C(=O)[C@@H]12	i	?	i	-10%	21µM*	-5%
COc1cc(C2CC(=O)c3c([nH]c(C(=O)OC4CCCCC4)c3C)C2)cc(OC)c1OC (configuration not stated)	i	2.1µM*	?	.	1.8µM*	.
SMILES	KB-V1 cytotox	DT40 TDP1 no CPT	KB-3-1 cytotox	HT1080-NT tox	DT40 TDP1 CPT	HT1080 IDH1KD tx
COCOCCn1cc(CN2CCS(=O)(=O)N(Cc3ccc(-c4ccc(F)cc4)cc3)C(CC(C)C)C2=O)nn1 (configuration not stated)	?	15µM*	?	?	26µM*	?
COc1ccc(N=Nc2c(C)[nH][nH]c2=O)cc1	23µM*	?	?	-3%	-19%	-10%
CN(C(=O)COC(=O)/C=C/c1ccc(C(F)(F)F)cc1)c1c(N)n(Cc2ccccc2)c(=O)[nH]c1=O	i	6.5µM*	i	-1%	6.5µM*	-4%
Cc1nn(-c2ccccc2)c2c1C1(C(=O)N(C(C)C)c3ccccc31)C(C#N)=C(N)O2 (configuration not stated)	?	16µM*	i	-18%	9.2µM*	-1%
COc1ccc2c(c1)C(=NO)c1cc(OC)ccc1-2	i	?	i	-16%	?	-20%
Cc1cc(C)cc(NC(=O)CSc2oc(-c3ccco3)nc2S(=O)(=O)c2ccc(Cl)cc2)c1	?	?	i	.	23µM*	.
COc1ccc(-c2csc(NC(=O)CS(=O)(=O)c3ccccc3)n2)c(OC)c1	i	?	i	7%	?	0%
Cc1ccc(NC(=O)CSc2nnnn2-c2ccc3c(c2)OCO3)cc1C	i	?	i	-7%	?	-8%
CS(=O)(=O)c1ccc(Cl)c(NC(=O)COc2ccc3c(c2)CCC3)c1	i	-9%	i	-26%	-12%	-29%
Cc1ccc(Nc2cc(C)nc3c(C)cccc23)cc1	8.2µM*	?	?	?	?	?
C=CCOc1cccc(C(=O)Nc2ncn[nH]2)c1	i	1%	i	7%	-9%	16%
C[C@@H]1CN([C@H](C)CO)C(=O)Cc2cc(NS(=O)(=O)c3ccc(F)cc3)ccc2O[C@H]1CN(C)Cc1ccc(C(=O)O)cc1	?	-29%	i	1%	-24%	-2%
CCCCN1C(=O)C(CC(=O)NC2CCCC2)CC(C(=O)N(C(C)C)C(C)C)=C1C (configuration not stated)	i	?	i	10%	-17%	-1%

Assay outcomes: PubChem BioAssay, National Center for Advancing Translational Sciences (NCATS)
